# Data from PubChem BioAssay AID463173 (ICCB-Longwood Screening Facility, Harvard Medical School, 2010).
# Among all 52,000 compounds or so, about 4,300 (8.3%) were called active. Rule as the data show it: active = survival mostly below about 52% (no sharp cut-off); inactive = mostly above about 56%. This excerpt belongs to a sample that is enriched for actives.
# Test system: DeltatarO mutant
# Test: S. aureus survival, RN4220 and DeltatarO strains – OD600, teichoic acid synthesis inhibitors, primary screen (AID 463173)
# Conditions: S. aureus RN4220 wild type/DeltatarO growth, OD600, 18 h, hits give low values, screened at 18.75 µg/mL (by protocol)
row,Structure (SMILES),survival
1,CCOC(=O)C1CCN(C(c2ccc(OCC)cc2)c2c(O)cc(C)n(CCOC)c2=O)CC1 (stereo not given),67% (inactive)
2,CCOC(=O)c1ccccc1NC(=O)CSc1ncc(CO)n1Cc1ccc(C)cc1,77% (inactive)
3,CN1CCN(C2=NC(=O)/C(=C\C=C/c3ccccc3)S2)CC1,79% (inactive)
4,COc1ccccc1N1CCN(C(=O)c2nn(C)c3c2CS(=O)(=O)c2ccccc2-3)CC1,61% (inactive)
5,COc1ccc(OC)c(CCNc2nc3cc(OC)c(OC)cc3c3nc(-c4cccnc4)nn23)c1,126% (inactive)
6,CCOc1ccc(-c2cn3c(n2)sc2cc(C(=O)NCCc4ccc(OC)c(OC)c4)ccc23)cc1,49% (active)
7,O=C(Nc1cccc(C(F)(F)F)c1)N1CCC(CN2CCCCCC2)CC1,83% (inactive)
8,Cc1ccc(C(=O)Nc2cccc(C(=O)OCc3cc(=O)n4nc(C5CC5)sc4n3)c2)cc1,81% (inactive)
9,O=C(Cn1cc(C(=O)c2ccco2)c2ccccc21)Nc1ccccc1C(F)(F)F,74% (inactive)
10,Cc1ccc(NC(=O)CN2C(=O)CCc3cc(S(=O)(=O)N4CCOCC4)ccc32)cc1N(C)C,93% (inactive)
11,Cc1cc(O)c(-c2ccnc3cc(-c4ccccc4)nn23)cc1Cl,114% (inactive)
12,CCOc1ccc(C(=O)Nc2cc(-c3nc4ccccc4s3)ccc2OC)cc1,187% (inactive)
13,Cn1c(=O)c2sccc2n2c(CCC(=O)N3CCN(c4cccc(Cl)c4)CC3)nnc12,193% (inactive)
14,O=C1c2ccccc2-c2onc3c(Br)cc(NC4CCCCC4)c1c23,101% (inactive)
15,CC(C)C12CN3CC(C(C)C)(CN(C1)C3c1ccc(Cl)cc1)C2=O (stereo not given),39% (active)
16,Cc1ccc(NC(=O)c2c3c(nc4ccccc24)C(=O)N(C2CCCCC2)C3)cc1F,102% (inactive)
17,CCOc1ccc(N(C(=O)Cn2nnc3ccccc32)C(C(=O)NCc2ccccc2)c2ccc(OC)cc2)cc1 (stereo not given),52% (inactive)
18,Cc1ccc2oc(C(=O)Nc3ccc(S(=O)(=O)Nc4ncccn4)cc3)cc(=O)c2c1,70% (inactive)
19,CCC(CC)C(=O)N1CCN(Cc2ccccc2)CC1,94% (inactive)
20,N#CC1=C(N)c2ccccc2CC12CCCCC2,31% (active)
21,C=CCNC(=S)N1CCC(C(=O)c2ccc(C)cc2)CC1,103% (inactive)
22,CCOc1ccc(Cn2c(=O)oc3ccccc32)cc1,117% (inactive)
23,COc1ccc2nc(NC(=O)c3nc(S(=O)(=O)Cc4ccccc4)ncc3Cl)sc2c1,77% (inactive)

row,Structure (SMILES),survival
1,COc1ccc(C(=O)CC2(O)C(=O)N(Cc3cccc(C(F)(F)F)c3)c3ccccc32)cc1 (stereo not given),33% (active)
2,CCN(CC)c1ccc(C(=O)NCc2ccc3c(c2)CCN3C(=O)c2ccc(F)cc2)cc1,84% (inactive)
3,CCCNC(=O)Cn1nc(-c2ccc(C)cc2)c2cnc3ccc(CC)cc3c21,37% (active)
4,CCC1CN(C(=O)Nc2cccc3c2CCCC3)c2cc(Cl)ccc2O1 (stereo not given),44% (active)
5,O=C(NCc1ccc2c(c1)OCO2)c1ccc2c(c1)N(Cc1cccc(Cl)c1)C(=O)c1ccccc1S2,84% (inactive)
6,COc1ccc(N2CCN(c3oc(/C=C/c4cc(OC)c(OC)c(OC)c4)nc3C#N)CC2)cc1,49% (active)
7,CCCCc1ccc(NC(=O)C2(C)Cc3ccccc3C(=O)O2)cc1 (stereo not given),75% (inactive)
8,CCN(c1ccc(C)cc1C)S(=O)(=O)c1nnc(NC(=O)c2ccc(F)cc2)s1,14% (active)
9,COc1ccc(C)cc1NC(=O)c1ccc2c(c1)CCN2S(=O)(=O)c1ccc(Cl)cc1,79% (inactive)
10,O=S(=O)(NCCS(=O)(=O)N1CCN(c2ccccc2)CC1)c1ccccc1,81% (inactive)
11,CCCCC(=O)OC1=C(C(=O)c2ccccc2)N(CCC)S(=O)(=O)c2ccccc21,18% (active)
12,CC(C)CC(C(=O)NCc1ccc(F)cc1)N1Cc2ccccc2C1=O (stereo not given),88% (inactive)
13,COc1ccc(Cc2nnc(NC(=O)c3cccs3)s2)cc1OC,100% (inactive)
14,COC(=O)c1cccc(NC(=O)Nc2cc(C(=O)NCc3cccc(F)c3)ccc2N2CCCC2)c1,91% (inactive)
15,COc1ccc(C(C(=O)NC2CCCC2)N(Cc2ccco2)C(=O)Cn2nc(C(F)(F)F)c3c2CCCC3)cc1 (stereo not given),91% (inactive)
16,COC(=O)c1ccc2c(c1)N(CC(=O)Nc1cccc(Cl)c1C)C(=O)c1ccccc1S2,74% (inactive)
17,Cc1cccc(-c2cc3nc(-c4ccccc4)cc(=O)n3[nH]2)c1,97% (inactive)
18,CCOc1cc(C(=O)Nc2cccc(-c3nc4ccccc4o3)c2)cc(OCC)c1OCC,51% (inactive)
19,O=CN(Cc1ccco1)C1(C(=O)NC2CCCCC2)CCCCC1,76% (inactive)
20,CCOC(=O)c1ccccc1NC(=O)CCc1nc(-c2ccc(C)cc2)no1,58% (inactive)
21,O=C(Cn1cc(SCc2ccccc2F)c2ccccc21)N1CCCCC1,82% (inactive)
22,O=C(NC1CC(=O)N(c2ccccc2)C1)c1ccc(S(=O)(=O)N2CCCCC2)cc1 (stereo not given),17% (active)
23,COC(=O)c1ccc([C@@H]2Nc3c(C)cc(C)cc3[C@@H]3C=CC[C@@H]32)cc1,51% (active)

row,Structure (SMILES),survival
1,COc1cc(C(Nc2ccc(S(=O)(=O)N3CCCC3)cc2)C(=O)NC(C)(C)C)cc(OC)c1OC (stereo not given),77% (inactive)
2,Cc1cccc(NC(=O)CSc2nc(C)c(Cc3ccccc3)c(=O)[nH]2)c1,18% (active)
3,Cc1ccc2c(c1)-c1onc(C(=O)N3CCN(c4ccc(Cl)cc4)CC3)c1CO2,63% (inactive)
4,CC(C)Oc1ccc(CNC(=O)c2ccc3c(c2)N(C)C(=O)C2CCCCN32)cc1 (stereo not given),37% (active)
5,Cc1ccc(-c2nc(CCNC(=O)C(=O)Nc3ccc(C)c(Cl)c3)cs2)cc1,60% (inactive)
6,Cc1ccccc1C(=O)Nc1ccc(C(=O)OCc2cc(=O)n3c4c(sc3n2)CCCC4)cc1,118% (inactive)
7,CC(C)c1ccc(NC(=O)CSC2=Nc3ccccc3C3=NC(CC(=O)NCCc4ccccc4)C(=O)N23)cc1 (stereo not given),72% (inactive)
8,CCN(Cc1ccccc1)C(=O)C1CCN(S(=O)(=O)c2ccc3c(c2)CCCN3C(C)=O)CC1,80% (inactive)
9,Cc1ccc(C)c(NC(=O)c2ccc3c(c2)CCCN3S(C)(=O)=O)c1,81% (inactive)
10,Cc1ccc2c(c1)N(C(=O)CCC(=O)Nc1ccccc1Cl)CC(C)O2 (stereo not given),105% (inactive)
11,N#Cc1c(/N=C/N2CCCCC2)sc2c1CCCC2,80% (inactive)
12,COC(=O)c1ccc(Cn2c(SCc3ccccc3F)nc3ccncc32)cc1,42% (active)
13,Cc1ccc2nc(/C(C#N)=C/c3cccc(Br)c3)[nH]c2c1,3% (active)
14,N=c1n(CC(=O)O)c2ccccc2n1Cc1ccccc1,84% (inactive)
15,Cc1ccc2c(Sc3ccccc3)c(C(=O)NCc3ccccc3F)[nH]c2c1,90% (inactive)
16,Cc1nn(C(=O)c2ccc(Br)cc2)c(C)c1Sc1ccccc1,2% (active)
17,CCCCOC(=O)c1ccc(NC(=O)c2cc(-c3ccccc3)on2)cc1,91% (inactive)
18,CCOc1cc(C(Nc2cc(C)ccn2)c2ccc3cccnc3c2O)ccc1OC (stereo not given),146% (inactive)
19,CCOC(=O)c1cc(-c2ccc(C)cc2)n(CCC(=O)NCc2ccccc2)c1C,108% (inactive)
20,CC(=O)c1ccc(NC(=O)c2ncn(-c3ccccc3)n2)cc1,34% (active)
21,CCn1c(SCC(=O)c2ccccc2)nnc1-c1ccco1,86% (inactive)
22,CCOc1ccc(NC(=O)NCCN2CCN(c3cccc(C)c3C)CC2)cc1,60% (inactive)
23,Cc1ccn2c(Nc3ccc(F)cc3)c(-c3ccccn3)nc2c1,105% (inactive)

row,Structure (SMILES),survival
1,CCCNC(=O)c1c(NC(=O)c2ccc(C)cc2)sc2c1CCCCC2,65% (inactive)
2,O=C(Nc1ccc(C(=O)OCc2cc(=O)n3nc(C4CC4)sc3n2)cc1)c1cccc(F)c1,67% (inactive)
3,CC1CCCCN1C(=O)c1cccc(C(=O)N2CCCCC2C)c1 (stereo not given),80% (inactive)
4,COc1ccc(OCc2ccc(-c3nc(C#N)c(N4CCC(C(N)=O)CC4)o3)o2)cc1,72% (inactive)
5,CCC(C(=O)NCCc1ccc(SC)cc1)n1nc(C)c2c(C)n(-c3ccc(C)cc3)nc2c1=O (stereo not given),80% (inactive)
6,COC(=O)c1ccc(NC(=O)Cc2coc3cc(C)ccc23)cc1,91% (inactive)
7,CN1C(C(=O)Nc2cccc(O)c2)=CC(c2cccs2)=NS1(=O)=O,87% (inactive)
8,Cc1ccc(NC(=O)CSc2nc(C3CCCC3)nc3c2c(=O)n(C)c(=O)n3C)c(C)c1,73% (inactive)
9,CCc1ccc(NC(=O)CSc2ncc(S(=O)(=O)c3cc(C)ccc3C)c(=O)[nH]2)cc1,59% (inactive)
10,COc1ccc(C(=O)CSc2nc(C)cc(C)n2)cc1C,104% (inactive)
11,COc1ccc(-n2nc(C(=O)NCCc3ccc(OC)c(OC)c3)c3c4ccccc4n(C)c3c2=O)cc1,89% (inactive)
12,O=c1c(=O)n(-c2cccc(Cl)c2)ccn1Cc1cccc(F)c1,66% (inactive)
13,COc1ccc(C2C(=O)N(C3CCCCCC3)CC(=O)N2Cc2ccc(C)cc2)cc1 (stereo not given),60% (inactive)
14,CC(=O)c1ccc(NC(=O)Nc2ccc3snnc3c2)cc1,50% (inactive)
15,Cc1ccc(-c2csc(=Nc3ccccc3)n2Cc2ccc3c(c2)OCO3)cc1C,112% (inactive)
16,CCN(c1ccccc1)c1ncnc2c1cnn2-c1ccc(OC)cc1,52% (active)
17,CCc1ccc2oc(-c3cc(NC(=O)c4cccnc4)cc(C)c3O)nc2c1,65% (inactive)
18,CCOc1ccc(Nc2c(S(=O)(=O)c3ccccc3)cnc3ccc(F)cc23)cc1,92% (inactive)
19,CCS(=O)(=O)N1CCc2cc(C(=O)NCc3ccc(OC)cc3)ccc21,89% (inactive)
20,COC(=O)c1ccc(CSc2nc3c([nH]c4ccccc43)c(=O)n2-c2ccc(Cl)cc2)o1,112% (inactive)
21,CCOc1nc(-c2ccccc2)ccc1-c1noc(-c2ccc(C)cc2)n1,110% (inactive)
